Laboratory results published in PubChem BioAssay.
The source made the active and inactive calls. Unless noted, no rule for the calls is given here.

Assays:
[1] = resazurin metabolic signal in HepG2 cells – cell-based, resazurin fluorescence, 24 h, PK04 Diversity Set, profiling panel (AID 1172); details: HepG2 viability, higher = more signal
[2] = budding yeast growth changes without added modifier – OD600, strain BY4716, 24 h, basal condition, primary screen (AID 1173); details: S. cerevisiae BY4716 growth, OD600, 24 h; higher = more signal, called active from +8 up or from −8 down
[3] = viability profiling in MM1S myeloma cells – cell-based, resazurin fluorescence, basal, 24 h, PK04 Diversity Set, profiling panel (AID 1174); details: higher = more signal, called active from +8 up or from −8 down;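 also: MM1S multiple myeloma cell line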
[4] = molecular target: Dihydroorotate dehydrogenase (quinone), mitochondrial (Plasmodium falciparum (isolate 3D7)) (UniProt Q08210); assay: inhibition of P. falciparum DHODH – biochemical, C-terminal His tag, absorbance 600 nm, primary screen (AID 1175); details: PfDHODH enzyme, DCIP absorbance 600 nm; higher = more signal, called active from +8 up or from −8 down;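 also: recombinant parasite enzyme with a five histidine tag at its C terminus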
Chain of Dihydroorotate dehydrogenase (quinone), mitochondrial (Plasmodium falciparum (isolate 3D7)) (Q08210 whole entry, looked up): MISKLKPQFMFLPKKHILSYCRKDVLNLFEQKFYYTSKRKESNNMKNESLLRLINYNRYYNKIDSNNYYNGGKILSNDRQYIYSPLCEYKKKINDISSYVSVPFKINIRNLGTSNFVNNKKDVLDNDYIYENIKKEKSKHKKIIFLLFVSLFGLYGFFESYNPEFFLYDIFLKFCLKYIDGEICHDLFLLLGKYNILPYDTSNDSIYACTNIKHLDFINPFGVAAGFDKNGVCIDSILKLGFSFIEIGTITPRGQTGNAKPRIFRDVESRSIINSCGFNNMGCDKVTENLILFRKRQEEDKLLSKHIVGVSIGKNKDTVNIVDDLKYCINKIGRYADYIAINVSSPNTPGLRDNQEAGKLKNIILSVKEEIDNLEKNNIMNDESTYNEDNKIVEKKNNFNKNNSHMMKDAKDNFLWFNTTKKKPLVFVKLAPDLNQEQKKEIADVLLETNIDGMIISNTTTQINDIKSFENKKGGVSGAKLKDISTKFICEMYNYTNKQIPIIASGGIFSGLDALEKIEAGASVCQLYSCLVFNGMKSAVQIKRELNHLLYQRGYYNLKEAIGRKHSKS

[5] = inhibition of PAO1 biofilm formation – strain PAO1, LB-PBS medium, absorbance 600 nm, primary screen (AID 1176); details: P. aeruginosa PAO1 growth/biofilm, A600, 12 h; higher = more signal
[6] = growth modulation of vineyard yeast isolate – strain RM11-1a, OD600, basal, 24 h, primary screen (AID 1177);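 also: cultures grown under basal conditions with no added stressor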; details: S. cerevisiae RM11-1a growth, OD600, 24 h; higher = more signal, called active from +8 up or from −8 down
[7] = growth of efflux-deficient E. coli DRC39 – strain DRC39, OD650, 24 h, E. coli filamentation inducers, primary screen (AID 1178);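 also: growth measured as culture turbidity by optical density at 650 nm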; details: E. coli DRC39 acrAB, higher = more signal, called active from +8 up or from −8 down
[8] = growth of efflux-deficient E. coli DRC39 – strain DRC39, OD650, 48 h, E. coli filamentation inducers, primary screen (AID 1179);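 also: screen aims at cell division blockers that make cells filament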; details: E. coli DRC39 delta-acrAB growth, higher = more signal, called active from +8 up or from −8 down
[9] = viability profiling in RPMI8226 myeloma cells – cell-based, resazurin fluorescence, basal, 24 h, PK04 Diversity Set, profiling panel (AID 1180); details: higher = more signal;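 also: RPMI8826 multiple myeloma cell line at 5000 cells per well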
[10] = molecular target: E3 ubiquitin-protein ligase XIAP (Homo sapiens) (UniProt P98170); assay: small molecules binding XIAP protein – biophysical, small-molecule microarray, fluorescence 635 nm, primary screen (AID 1181); details: higher = more signal;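 also: score merges 667 nm emission and signal to noise over triplicate slides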
Chain of E3 ubiquitin-protein ligase XIAP (Homo sapiens) (P98170 whole entry, looked up, the tested form may be a part): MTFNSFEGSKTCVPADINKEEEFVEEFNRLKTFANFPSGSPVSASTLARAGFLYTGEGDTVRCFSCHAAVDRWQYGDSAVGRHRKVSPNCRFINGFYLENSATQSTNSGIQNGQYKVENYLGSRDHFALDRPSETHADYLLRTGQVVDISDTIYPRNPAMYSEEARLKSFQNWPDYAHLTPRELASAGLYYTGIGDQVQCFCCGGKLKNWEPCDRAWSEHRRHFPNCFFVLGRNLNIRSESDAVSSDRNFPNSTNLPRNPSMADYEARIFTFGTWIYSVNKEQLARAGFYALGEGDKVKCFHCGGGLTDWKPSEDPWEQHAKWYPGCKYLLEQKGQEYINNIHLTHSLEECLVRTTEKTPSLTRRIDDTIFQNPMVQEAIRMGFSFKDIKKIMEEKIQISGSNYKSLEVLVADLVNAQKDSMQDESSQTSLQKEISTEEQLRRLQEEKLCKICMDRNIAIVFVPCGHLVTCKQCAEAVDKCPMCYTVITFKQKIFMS

[11] = test system: XIP peptide (Xip251-270) binding; assay: XIP fragment 251-270 binding compounds – biochemical, small-molecule microarray, fluorescence 635/667 nm, 0.1 µg/mL protein, primary screen (AID 1182); details: fluorescent protein binding, 635 nm, higher = more signal, called active from +8 up or from −8 down
[12] = test system: XIP peptide (Xip251-270); assay: compounds binding XIP fragment 251-270 – biochemical, small-molecule microarray, fluorescence 635/667 nm, 0.5 µg/mL protein, primary screen (AID 1183); details: fluorescence 635 nm, higher = more signal
[13] = blood-stage malaria parasite viability loss – strain 3D7, DAPI fluorescence, 100 nL, primary screen (AID 1184);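 also: parasites grown inside human red blood cells in medium with human serum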; details: P. falciparum 3D7 growth, 3 d, higher = more signal
[14] = molecular target: Homeobox protein Hox-A13 (Mus musculus) (UniProt Q62424); assay: disruptors of Hoxa13 oligonucleotide interaction – biochemical, fluorescence polarization, labeled oligonucleotide, primary screen (AID 1185); details: Hoxa13:DNA binding, 15 min, higher = more signal, called active from +8 up or from −8 down
Chain of Homeobox protein Hox-A13 (Mus musculus) (Q62424 whole entry, looked up): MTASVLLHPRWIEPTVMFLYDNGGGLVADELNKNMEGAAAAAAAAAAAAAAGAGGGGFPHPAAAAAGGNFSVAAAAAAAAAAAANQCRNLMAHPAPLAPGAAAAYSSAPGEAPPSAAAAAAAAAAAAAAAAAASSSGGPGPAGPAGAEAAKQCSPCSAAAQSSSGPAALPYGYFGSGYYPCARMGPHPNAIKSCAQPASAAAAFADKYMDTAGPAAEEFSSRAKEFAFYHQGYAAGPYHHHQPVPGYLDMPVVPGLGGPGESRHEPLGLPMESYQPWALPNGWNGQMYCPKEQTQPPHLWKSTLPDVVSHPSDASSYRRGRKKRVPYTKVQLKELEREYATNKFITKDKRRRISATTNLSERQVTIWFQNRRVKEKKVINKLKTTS

[15] = blockers of DNA damage checkpoint Chk1 activation – imaging, HeLa, hydroxyurea, phospho-Chk1 antibody, percent positive cells, primary screen (AID 1186); details: hydroxyurea-induced phospho-Chk1 immunofluorescence imaging, higher = more signal
[16] = blockers of DNA damage checkpoint Chk1 activation – imaging, HeLa, hydroxyurea, phospho-Chk1 nuclear intensity, primary screen (AID 1187); details: hydroxyurea-induced phospho-Chk1 immunofluorescence imaging, higher = more signal

SMILES	z-score [1]	z-score [2]	z-score [3]	composite z-score [4]	z-score [5]	z-score [6]	z-score [7]	z-score [8]	z-score [9]	composite z-score [10]	composite z-score [11]	composite z-score [12]	z-score [13]	z-score [14]	z-score [15]	z-score [16]
CCOC(=O)C[C@H]1[C@H](OC(=O)c2ccc(-c3ccccc3)cc2)[C@@H](NC(=O)c2ccc3ccccc3c2)c2cc(OCCCO)ccc2N1C(=O)c1ccc2ccccc2n1	-0.138	-0.158 (inactive)	0.175 (inactive)	-0.746 (inactive)	0.927 (inactive)	-0.736 (inactive)	-0.936 (inactive)	-0.808 (inactive)	-0.152	-0.394	0.0454 (inactive)	0.338	0.563	-1.16 (inactive)	-0.361 (inactive)	-0.561 (inactive)
C=C(/C(=C/C[C@@H](OC(=O)c1ccncc1)c1ccccc1OCCO)c1cc(C(=O)OC)ccc1OC)C(C)C	-0.0182	-0.0905 (inactive)	-0.9 (inactive)	-1.82 (inactive)	0.424 (inactive)	-0.0487 (inactive)	0.315 (inactive)	0.227 (inactive)	-0.722	0.153	0.214 (inactive)	0.596	-2.94	-3.84 (inactive)	-1.77 (inactive)	-1.86 (inactive)
C=CC[C@]1(C(=O)N(C)C)N=C(c2ccc(OCCCO)cc2)O[C@H]1c1ccccc1N=[N+]=[N-]	0.146	0.136 (inactive)	-1.54 (inactive)	0.25 (inactive)	0.286 (inactive)	0.446 (inactive)	-0.0751 (inactive)	-0.179 (inactive)	-1.32	0.121	0.845 (inactive)	0.382	-1.8	-3.37 (inactive)	-0.22 (inactive)	-0.0961 (inactive)
COc1ccc([Si](C)(C)[C@@H]2[C@@H](CCn3cc([C@H](O)c4ccccc4)nn3)O[C@]3(C(=O)N(Cc4ccc(N5CCOC5=O)cc4)c4ccccc43)[C@H]2C)cc1	0.977	0.146 (inactive)	-0.806 (inactive)	0.181 (inactive)	0.483 (inactive)	1.54 (inactive)	0.323 (inactive)	-0.0694 (inactive)	-0.12	0.049	0.0449 (inactive)	0.823	-2.78	-3.54 (inactive)	0.875 (inactive)	0.221 (inactive)
COCCOC(=O)N1C(=O)[C@@]2(c3cc(C#CC4(O)CCCCCC4)ccc31)[C@H](C(N)=O)[C@H]1C(=O)O[C@H](c3ccccc3)[C@H](c3ccccc3)N1[C@@H]2c1ccccc1OCCO	-1.85	0.707 (inactive)	-7.01 (inactive)	1.34 (inactive)	1.68 (inactive)	2.26 (inactive)	-0.735 (inactive)	-0.719 (inactive)	-6.48	-0.229	-0.0203 (inactive)	0.792	-2.19	-1.56 (inactive)	0.276 (inactive)	0.217 (inactive)
